Results reported in PubChem BioAssay.

Biological target: Integrin beta-1 (Homo sapiens) + Integrin alpha-4 (Homo sapiens) (UniProt P13612+P05556)
Assay: inhibition of HUTS-21 binding to VLA-4, pilot screen, VLA-4 allosteric modulator project, U937 cells, HUTS-21 mAb, flow cytometry, validation set (AID 2674);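 note: antibody binding induced by the VLA-4 ligand LDV present at three times its Kd; 0% = LDV ligand with antibody and no compound and 100% = antibody without LDV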
Details: HUTS-21 LIBS mAb binding, at 6.7 µM, hits give high values, binding induced by LDV ligand

Integrin beta-1 (Homo sapiens) + Integrin alpha-4 (Homo sapiens), sequence (P05556 whole entry, looked up): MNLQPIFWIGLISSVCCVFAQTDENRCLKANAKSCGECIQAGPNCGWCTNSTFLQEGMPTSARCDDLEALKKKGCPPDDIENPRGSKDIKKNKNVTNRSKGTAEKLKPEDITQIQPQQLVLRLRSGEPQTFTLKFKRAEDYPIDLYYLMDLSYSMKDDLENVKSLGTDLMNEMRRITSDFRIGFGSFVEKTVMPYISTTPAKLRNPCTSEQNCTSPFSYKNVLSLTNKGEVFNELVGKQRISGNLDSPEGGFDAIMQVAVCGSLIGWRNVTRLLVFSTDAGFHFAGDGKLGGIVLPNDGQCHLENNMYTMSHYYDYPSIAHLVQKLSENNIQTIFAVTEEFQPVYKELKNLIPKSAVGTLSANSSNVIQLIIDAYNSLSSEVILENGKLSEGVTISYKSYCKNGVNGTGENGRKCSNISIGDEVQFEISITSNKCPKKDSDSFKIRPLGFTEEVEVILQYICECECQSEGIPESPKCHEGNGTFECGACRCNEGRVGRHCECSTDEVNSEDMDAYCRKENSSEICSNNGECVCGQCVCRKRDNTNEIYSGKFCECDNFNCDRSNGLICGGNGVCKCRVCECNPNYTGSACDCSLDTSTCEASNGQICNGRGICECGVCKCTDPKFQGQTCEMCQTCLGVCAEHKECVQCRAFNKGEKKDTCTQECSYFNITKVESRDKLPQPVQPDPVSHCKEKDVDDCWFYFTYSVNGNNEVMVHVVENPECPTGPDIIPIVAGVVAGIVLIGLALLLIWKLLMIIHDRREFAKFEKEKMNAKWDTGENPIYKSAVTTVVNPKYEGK
Integrin beta-1 (Homo sapiens) + Integrin alpha-4 (Homo sapiens), sequence (P13612 whole entry, looked up): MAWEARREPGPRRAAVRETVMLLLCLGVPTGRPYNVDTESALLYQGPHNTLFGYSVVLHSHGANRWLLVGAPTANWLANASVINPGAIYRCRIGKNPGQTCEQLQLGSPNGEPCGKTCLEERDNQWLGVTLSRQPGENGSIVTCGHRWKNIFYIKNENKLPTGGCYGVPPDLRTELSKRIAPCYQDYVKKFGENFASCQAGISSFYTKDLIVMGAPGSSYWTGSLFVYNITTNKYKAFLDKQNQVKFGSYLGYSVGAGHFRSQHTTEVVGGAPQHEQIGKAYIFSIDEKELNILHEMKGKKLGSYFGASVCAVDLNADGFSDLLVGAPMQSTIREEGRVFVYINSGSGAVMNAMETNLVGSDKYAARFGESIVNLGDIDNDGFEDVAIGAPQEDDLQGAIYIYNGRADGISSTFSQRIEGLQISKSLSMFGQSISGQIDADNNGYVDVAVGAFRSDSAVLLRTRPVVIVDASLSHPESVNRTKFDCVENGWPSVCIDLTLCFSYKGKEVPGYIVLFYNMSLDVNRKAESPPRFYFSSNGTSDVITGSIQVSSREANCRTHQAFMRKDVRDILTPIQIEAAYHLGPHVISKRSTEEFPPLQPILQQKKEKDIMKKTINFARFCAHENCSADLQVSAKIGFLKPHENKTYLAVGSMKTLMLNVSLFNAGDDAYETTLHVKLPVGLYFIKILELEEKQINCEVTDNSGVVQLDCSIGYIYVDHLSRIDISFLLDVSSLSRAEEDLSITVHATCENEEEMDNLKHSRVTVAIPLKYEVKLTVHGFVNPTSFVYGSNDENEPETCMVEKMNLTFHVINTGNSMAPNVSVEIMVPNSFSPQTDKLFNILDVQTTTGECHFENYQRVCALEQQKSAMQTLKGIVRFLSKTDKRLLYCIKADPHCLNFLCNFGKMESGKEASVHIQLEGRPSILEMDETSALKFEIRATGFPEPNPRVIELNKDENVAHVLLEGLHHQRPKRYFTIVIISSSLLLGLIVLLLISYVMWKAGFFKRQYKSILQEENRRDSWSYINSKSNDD

inhibition, inactive:
Fc1ccc(-n2cc(CNCCc3ccccn3)c(-c3ccccc3Cl)n2)cc1 15.9%
CO[C@@]1(NC(=O)Cc2cccs2)C(=O)N2C(C(=O)O)=C(COC(N)=O)CS[C@@H]21 -18.8%
N#CCC(N)=C(C#N)C#N -4.21%
O=C(OCCN1CCOCC1)c1cccs1 -3.57%
CC(=O)c1cc2c(cc1NC(=O)c1ccco1)OCCO2 10.8%
CC(C)NS(=O)(=O)c1ccc(OCC(=O)Nc2cccc(F)c2)cc1 -11.8%
COc1ccc2[nH]c(CN3CCN(CC(C)C)C(CCO)C3)c(C)c2c1 (stereo not drawn) -3.16%
Cc1ccsc1C1NC(=O)c2ccccc2N1 (stereo not drawn) 0.94%
Fc1ccc(NC(=S)Nc2ccccc2Cl)cc1 20%
CCN1C(=O)C(CC(=O)Nc2ccc(F)cc2)N(Cc2ccco2)C1=S (stereo not drawn) 15.1%
Cc1ccc2c(c1C)NC(C(=O)O)C1CC=CC21 (stereo not drawn) -70%
c1cc(-c2ccncc2)ccn1 0.94%
NS(=O)(=O)c1ccc(CCNC(=O)C2CCCN2C(=O)OCc2ccccc2)cc1 (stereo not drawn) 1.61%
CC(C)CN1CCN(Cc2cccn2-c2ccccn2)CC1CCO (stereo not drawn) 22.9%
CC(C)COCC(CN(Cc1ccccc1)c1ccccc1)N1CCCC1 (stereo not drawn) 1.61%
CS(=O)(=O)NCc1ccc(C(=O)NCc2ccccc2)cc1 -19%
COc1cc(NC(=S)NN2CCN(C)CC2)cc(OC)c1OC 7.85%
CC(=O)[C@@H]1[C@@H](C(=O)c2ccc(C)cc2)[C@]2(C(=O)Nc3ccccc32)[C@H]2C=Cc3cc(F)ccc3N12 -119%
COC(=O)c1ccc(NC(=O)c2ccccc2SC)cc1 1.62%
O=C(Nc1nc2ccccc2s1)c1ccc(F)cc1 -4.52%
CC(=O)N1c2ccccc2C(C)=CC1(C)C -17.3%
CCC(=O)Oc1ccc(C(=O)Nc2ccc([N+](=O)[O-])cc2)cc1 -0.33%
C[C@]12CC[C@@H]3c4ccc(O)cc4CC[C@H]3[C@@H]1CC[C@@H]2O 5.41%
C=CCNc1nc2c(c(=O)n(C)c(=O)n2C)n1CC(=C)C -16.1%
COc1ccc(CN2CCCCC2C(=O)Nc2ccc(OC)c(OCC(C)C)c2)cc1OC (stereo not drawn) -0.45%
Cn1cc(C2N3CC4(C)CN2CC(C)(C3)C4=O)c2ccccc21 (stereo not drawn) 0.58%
Cc1ccc2nc(NC3=NC(CC(=O)O)C(=O)N3)nc(C)c2c1 (stereo not drawn) 0.58%
Cc1ccc(C2CC(=O)C(C=NCCN3CCN(CC(=O)Nc4cc(C)cc(C)c4)CC3)=C(O)C2)cc1 (stereo not drawn) -17.2%
NC(N)=NC(=O)Cc1c(Cl)cccc1Cl -4.6%
O=C(CCSc1ccccc1)N1CCCC1 3.98%
O=C(Nc1ccc(F)c([N+](=O)[O-])c1)c1ccc2c(c1)OCCO2 -1.49%
Nc1ccc2cn[nH]c2c1 -3.77%
CCN(CC)CC#CCOC(=O)C(O)(c1ccccc1)C1CCCCC1 (stereo not drawn) 10.3%
CC(C)CN1CCN(Cc2ccc(C#CC(C)(C)O)cc2)CC1CCO (stereo not drawn) -8.09%
Cc1ccccc1NC(=O)NCCc1c[nH]c2ccccc12 9.71%
C#CCN1C(=O)C(O)(c2c(C)[nH]c3ccccc23)c2ccccc21 (stereo not drawn) -0.31%
Cc1ccc(S(=O)(=O)N2CCC(C(=O)N[C@@H](C)C(=O)NC3CCS(=O)(=O)C3)CC2)cc1 (stereo partly drawn) 12.3%
CCNC(=O)c1c(N)sc2c1CCCCC2 -27.7%
COc1ccccc1C(=O)Oc1ccc2c(c1)O/C(=C\c1ccncc1)C2=O -58.2%

Test system: not listed separately
Assay: superoxide lowering in aged yeast cells, pilot screen, validation compound set (AID 2706;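 active = superoxide response below 65% of plate, a cut near 3 SD across the whole screen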;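 note: yeast exposed to compound for one week at 30 degrees C before staining; 100% = mean of all compound wells on the same plate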)
Details: S. cerevisiae aging, superoxide DHE fluorescence; at 10 µM; hits give low values

Superoxide response (% of plate), inactive:
Fc1ccc(-n2cc(CNCCc3ccccn3)c(-c3ccccc3Cl)n2)cc1 98.4%
CO[C@@]1(NC(=O)Cc2cccs2)C(=O)N2C(C(=O)O)=C(COC(N)=O)CS[C@@H]21 112%
N#CCC(N)=C(C#N)C#N 108%
O=C(OCCN1CCOCC1)c1cccs1 88.9%
CC(=O)c1cc2c(cc1NC(=O)c1ccco1)OCCO2 91.9%
CC(C)NS(=O)(=O)c1ccc(OCC(=O)Nc2cccc(F)c2)cc1 95.1%
COc1ccc2[nH]c(CN3CCN(CC(C)C)C(CCO)C3)c(C)c2c1 (stereo not drawn) 95.8%
Cc1ccsc1C1NC(=O)c2ccccc2N1 (stereo not drawn) 102%
Fc1ccc(NC(=S)Nc2ccccc2Cl)cc1 91.9%
CCN1C(=O)C(CC(=O)Nc2ccc(F)cc2)N(Cc2ccco2)C1=S (stereo not drawn) 107%
Cc1ccc2c(c1C)NC(C(=O)O)C1CC=CC21 (stereo not drawn) 101%
c1cc(-c2ccncc2)ccn1 117%
NS(=O)(=O)c1ccc(CCNC(=O)C2CCCN2C(=O)OCc2ccccc2)cc1 (stereo not drawn) 110%
CC(C)CN1CCN(Cc2cccn2-c2ccccn2)CC1CCO (stereo not drawn) 114%
CC(C)COCC(CN(Cc1ccccc1)c1ccccc1)N1CCCC1 (stereo not drawn) 116%
CS(=O)(=O)NCc1ccc(C(=O)NCc2ccccc2)cc1 105%
COc1cc(NC(=S)NN2CCN(C)CC2)cc(OC)c1OC 91.4%
CC(=O)[C@@H]1[C@@H](C(=O)c2ccc(C)cc2)[C@]2(C(=O)Nc3ccccc32)[C@H]2C=Cc3cc(F)ccc3N12 112%
COC(=O)c1ccc(NC(=O)c2ccccc2SC)cc1 109%
O=C(Nc1nc2ccccc2s1)c1ccc(F)cc1 103%
CC(=O)N1c2ccccc2C(C)=CC1(C)C 112%
CCC(=O)Oc1ccc(C(=O)Nc2ccc([N+](=O)[O-])cc2)cc1 88.4%
C[C@]12CC[C@@H]3c4ccc(O)cc4CC[C@H]3[C@@H]1CC[C@@H]2O 97.8%
C=CCNc1nc2c(c(=O)n(C)c(=O)n2C)n1CC(=C)C 103%
COc1ccc(CN2CCCCC2C(=O)Nc2ccc(OC)c(OCC(C)C)c2)cc1OC (stereo not drawn) 95%
Cn1cc(C2N3CC4(C)CN2CC(C)(C3)C4=O)c2ccccc21 (stereo not drawn) 101%
Cc1ccc2nc(NC3=NC(CC(=O)O)C(=O)N3)nc(C)c2c1 (stereo not drawn) 96.2%
Cc1ccc(C2CC(=O)C(C=NCCN3CCN(CC(=O)Nc4cc(C)cc(C)c4)CC3)=C(O)C2)cc1 (stereo not drawn) 102%
NC(N)=NC(=O)Cc1c(Cl)cccc1Cl 109%
O=C(CCSc1ccccc1)N1CCCC1 109%
O=C(Nc1ccc(F)c([N+](=O)[O-])c1)c1ccc2c(c1)OCCO2 94%
Nc1ccc2cn[nH]c2c1 109%
CCN(CC)CC#CCOC(=O)C(O)(c1ccccc1)C1CCCCC1 (stereo not drawn) 112%
CC(C)CN1CCN(Cc2ccc(C#CC(C)(C)O)cc2)CC1CCO (stereo not drawn) 92.7%
Cc1ccccc1NC(=O)NCCc1c[nH]c2ccccc12 96.6%
C#CCN1C(=O)C(O)(c2c(C)[nH]c3ccccc23)c2ccccc21 (stereo not drawn) 96.9%
Cc1ccc(S(=O)(=O)N2CCC(C(=O)N[C@@H](C)C(=O)NC3CCS(=O)(=O)C3)CC2)cc1 (stereo partly drawn) 103%
CCNC(=O)c1c(N)sc2c1CCCCC2 101%
COc1ccccc1C(=O)Oc1ccc2c(c1)O/C(=C\c1ccncc1)C2=O 119%
